About 14,000 (4.5%) of roughly 310,000 compounds showed an effect of 50% or more. Effects have a minus sign here. Only a selection was taken, and strong results are over-represented in it overall.

The text below walks through data of article PMC4336329 (PLoS ONE, 2015).
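Also: peak tail current of the secondary pulse compared with the same well before compound.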

The target in this assay is human ether-à-go-go-related gene (hERG) potassium channel (human, UniProt Q12809). Nature of the assay: primary screen, population patch clamp on CHO cells stably expressing hERG; higher = less effect of the substance.
Chain of human ether-à-go-go-related gene (hERG) potassium channel (Q12809 whole entry, looked up): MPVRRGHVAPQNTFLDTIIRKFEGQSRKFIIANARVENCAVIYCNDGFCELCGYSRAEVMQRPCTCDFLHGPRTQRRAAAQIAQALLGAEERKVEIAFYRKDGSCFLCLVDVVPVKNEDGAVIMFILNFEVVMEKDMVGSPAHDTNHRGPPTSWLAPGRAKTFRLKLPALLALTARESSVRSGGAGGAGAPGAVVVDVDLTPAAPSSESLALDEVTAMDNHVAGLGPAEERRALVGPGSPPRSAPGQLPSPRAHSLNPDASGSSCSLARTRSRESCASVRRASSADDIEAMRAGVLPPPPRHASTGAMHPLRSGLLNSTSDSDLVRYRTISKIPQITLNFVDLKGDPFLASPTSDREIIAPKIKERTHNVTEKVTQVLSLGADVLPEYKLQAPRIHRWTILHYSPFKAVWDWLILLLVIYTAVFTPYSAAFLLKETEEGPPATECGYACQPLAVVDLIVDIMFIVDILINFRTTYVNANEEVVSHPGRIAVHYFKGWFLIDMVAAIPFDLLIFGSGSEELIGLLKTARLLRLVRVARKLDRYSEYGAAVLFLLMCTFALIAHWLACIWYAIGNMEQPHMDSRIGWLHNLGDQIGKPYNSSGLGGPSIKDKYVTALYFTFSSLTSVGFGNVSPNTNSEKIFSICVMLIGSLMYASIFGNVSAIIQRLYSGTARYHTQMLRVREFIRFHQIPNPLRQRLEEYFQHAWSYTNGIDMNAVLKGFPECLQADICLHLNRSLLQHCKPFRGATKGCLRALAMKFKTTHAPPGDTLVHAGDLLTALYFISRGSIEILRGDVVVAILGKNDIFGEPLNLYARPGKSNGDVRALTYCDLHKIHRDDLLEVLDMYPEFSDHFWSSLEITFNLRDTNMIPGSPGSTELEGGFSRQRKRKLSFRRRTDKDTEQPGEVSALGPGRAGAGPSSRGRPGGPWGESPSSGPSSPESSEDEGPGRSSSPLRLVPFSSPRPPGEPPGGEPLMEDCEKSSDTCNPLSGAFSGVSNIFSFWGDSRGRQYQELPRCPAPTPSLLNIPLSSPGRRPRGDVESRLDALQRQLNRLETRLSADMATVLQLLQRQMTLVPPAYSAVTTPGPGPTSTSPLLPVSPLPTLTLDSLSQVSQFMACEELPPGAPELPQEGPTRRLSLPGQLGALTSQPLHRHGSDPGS
Take `O=C(CCC1CCCN(Cc2cccc(Cl)c2)C1)NCc1ccccc1F` (centres unmarked): the “hERG current change (%, negative = inhibition) at 10uM” value is -50.9%.

With `Cc1cc(Cl)ccc1OCC(=O)NC(=S)Nc1ccc(Cl)cn1`, the “hERG current change (%, negative = inhibition) at 10uM” value was 10.9%. Then `O=C(O/N=C(/c1ccccc1)c1ccncc1)c1ccccc1[N+](=O)[O-]`, with -14%.

`O=C(CNS(=O)(=O)/C=C/c1ccccc1)OC1CCOC1=O` (centres unmarked): the “hERG current change (%, negative = inhibition) at 10uM” value is reported as 15.9%.

In the case of `COc1ccc(CN2CCN(CCc3ccccc3)C(CCO)C2)c(Cl)c1OC` (centres unmarked), the “hERG current change (%, negative = inhibition) at 10uM” value was -60.1%. The same measure for `Cc1ccc2nc3c(cc(C(=O)NC4CCCC4)c(=N)n3CCCn3ccnc3)c(=O)n2c1`: -58.6%; for `COc1ccc2[nH]c(C(=O)NCc3ccccc3)c(C)c2c1.Cl`: 7.03%. The same measure for `CN(Cc1ccccc1F)C(=O)CN1CCN(S(=O)(=O)c2ccc3c(c2)OCCCO3)CC1`: -18.4%.

As for `Cc1cc(/C=C(\C#N)C(=O)NC2CCCCCC2)c(C)[nH]1`, the “hERG current change (%, negative = inhibition) at 10uM” value was 9.54%.

As for `O=C(CN1CCN(c2ccccc2O)CC1)Nc1ccc([N+](=O)[O-])cc1Br`, the “hERG current change (%, negative = inhibition) at 10uM” value worked out at -6.3%.

As for `O=C(C1CCC(=O)N(C2CCCCCC2)C1)N1CCN(c2ccccc2Cl)CC1` (centres unmarked), the “hERG current change (%, negative = inhibition) at 10uM” value is reported as -42.9%. The same measure for `CCOC(=O)C1CCCN(Cc2ccc(O)c(OC)c2)C1` (centres unmarked): -6.59%; for `C/C(=N/NC(=O)c1ccncc1)c1ccc2c(c1)OCO2`: 13.8%. Consider `CN(C)C1=NC[C@H](Cc2ccccc2)N1CCc1ccc(F)cc1`, for which the “hERG current change (%, negative = inhibition) at 10uM” value is on record as -60.6%.

On to `COc1cc(C(=O)N(Cc2ccc(C)o2)C2CCS(=O)(=O)C2)cc(OC)c1OC` (centres unmarked), for which the “hERG current change (%, negative = inhibition) at 10uM” value is 14.4%. Then `O=c1[nH]c(NCCO)nc2c1C1(CCCCC1)Cc1ccccc1-2`, with 7.03%; and `COc1ccc(NC(=O)c2coc3ccccc23)cc1OC`, with 6.21%. The same measure for `O=C(N/N=C/c1cccnc1)c1cccc(Br)c1`: 10.4%; for `COCCCN1C(=O)C(O)=C(C(=O)c2ccco2)C1c1ccccc1` (centres unmarked): 21.3%. The same measure for `O=C1CC(c2ccccc2)CC(=NCCO)/C1=C(\O)CCCN1C(=O)c2ccccc2C1=O` (centres unmarked): -71.9%; for `Cc1ccc(NC(=O)CSCc2ccco2)cc1`: 21.7%.

For the compound `O=C1CCC(C(=O)NCCN2C(=O)S/C(=C\c3cccnc3)C2=O)=NN1`, the “hERG current change (%, negative = inhibition) at 10uM” value is reported as 2.26%. For the compound `COc1cc2c(cc1NC(=O)C(C)OC(=O)/C=C/c1ccc(OC(F)F)cc1)oc1ccccc12` (centres unmarked), the “hERG current change (%, negative = inhibition) at 10uM” value is reported as 7.07%. Then `Cc1ccccc1C(=O)N1CCC(C(=O)N2CCN(c3ncccn3)CC2)CC1`, with 7.94%. Then `O=C(NC1CCCN(CCc2ccccc2)C1)C1CCCC1` (centres unmarked), with -36.7%. Turning to `COc1ccc(C(=O)Nc2ccc(Br)cn2)cc1S(=O)(=O)N1CCOCC1`, the “hERG current change (%, negative = inhibition) at 10uM” value is reported as -57.9%.

Turning to `Cc1cc(N2CCN(C(=O)OC(C)(C)C)CC2)n2ncnc2n1`, the “hERG current change (%, negative = inhibition) at 10uM” value is given as -27.5%. Then `Clc1ccc(-c2nc3cnccn3c2Nc2ccc3c(c2)OCO3)cc1`, with -18.4%; and `O=C(N/N=C/c1c[nH]c2ccccc12)C1CC1c1ccccc1` (centres unmarked), with -4.47%; and `COc1cccc(-n2c(CN3CCN(Cc4ccccc4)CC3)nc3ccc([N+](=O)[O-])cc3c2=O)c1`, with -52.8%. Take `CC12CCC(C(=O)Nc3ccccc3Br)(C/C1=N\O)C2(C)C` (centres unmarked): the “hERG current change (%, negative = inhibition) at 10uM” value is 4.44%. Then `COc1ccc(Cn2c(=O)[nH]c3cc(C(=O)NC4CCN(Cc5ccccc5)CC4)ccc32)cc1`, with -3.88%. The same measure for `Br.COc1ccc(C2=CSC3=NCCN23)cc1`: -6.09%; for `CCOc1ccc(-n2c(-c3ccc(Cl)cc3)c[n+]3c2SCC3)cc1.[Br-]`: -80.9%; for `O=C(NCCN1CCN(C(=O)c2cccs2)CC1)c1cccs1`: -35.8%. Turning to `O=[N+]([O-])c1ccc(N(CC2CO2)S(=O)(=O)c2ccccc2)cc1` (centres unmarked), the “hERG current change (%, negative = inhibition) at 10uM” value is recorded as -43.9%. Then `COc1cccc(N2C(=O)CC(N3CCN(c4ccc([N+](=O)[O-])cc4)CC3)C2=O)c1` (centres unmarked), with -52.1%.

Regarding `COc1ccc(-c2[nH]c(-c3ccc4c(c3)OCO4)nc2-c2ccccc2)cc1`, the “hERG current change (%, negative = inhibition) at 10uM” value was 1.88%.

Take `Cc1ccccc1C(=O)Nc1nnc(CC(=O)N/N=C/c2cn(Cc3ccccc3)c3ccccc23)s1`: the “hERG current change (%, negative = inhibition) at 10uM” value was 12.6%. For `COCCn1c(=NC(=O)CN2C(=O)CCC2=O)sc2cc(S(N)(=O)=O)ccc21`, the “hERG current change (%, negative = inhibition) at 10uM” value is listed as -9.48%. Then `COc1ccc(CCNCC(O)COc2cccc(Br)c2)cc1OC` (centres unmarked), with -67.3%; and `COc1ccc(OC)c(CCNC(=O)CC2(CC3=NS(=O)(=O)c4ccccc4N3)CCCC2)c1`, with -11.2%. Regarding `CSc1ccc(CNC(=O)c2ccc(NC(=O)C3=CSCCO3)cc2)cc1`, the “hERG current change (%, negative = inhibition) at 10uM” value amounted to 28.4%. The same measure for `Cc1nccn1-c1ccc(C(F)(F)F)cc1[N+](=O)[O-]`: 11.2%. For `CCN(CC)CCCN(C(=O)c1ccccc1C)c1nc(-c2ccc(OC)cc2)cs1`, the “hERG current change (%, negative = inhibition) at 10uM” value is on record as -55.5%. The same measure for `N#Cc1ccc(NC(=O)CCc2ccc(S(=O)(=O)N3CCOCC3)cc2)cc1`: -51.5%; for `C/C=C/c1ccc(OCC(O)CNCC(c2ccc(OC)cc2)N(C)C)c(OC)c1.O=C(O)C(=O)O` (centres unmarked): -66.5%.

For `CC(/C=N/NC(=O)c1ccc(Br)cc1)=C\c1ccccc1`, the “hERG current change (%, negative = inhibition) at 10uM” value is -3.38%. Then `COc1ccc(C(=O)C2CCCN(Cc3ccc(NC(C)=O)cc3)C2)cc1OC` (centres unmarked), with -21.1%; and `CCC(=O)c1ccc(OCC(O)Cn2nc(C)c(Br)c2C)cc1` (centres unmarked), with -97.8%.
